High-throughput results (PubChem BioAssay)
KB-3-1 cytotox = qHTS assay for MDR1-selective chemotherapeutics: Primary screen using the parental adenocarcinoma cell KB-3-1. KB-3-1 viability, CellTiter-Glo ATP luminescence, 72 h. Potency, µM (highest dose often 46.1 µM), hits mostly cytotoxic. 1.4% of 400,000 active. AID 1347075, 2019; note: % is set by controls: 0 for no effect and ±100 for the full control effect; nearly all actives have a fitted effect of over 60% in size
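Here the drug-naive KB-3-1 line serves as comparator for MDR sub-line selectivity; cells received compound titrations, 72 h at 37 °C, then CellTiter-Glo readout.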
KB-V1 MDR tox = qHTS assay for MDR1-selective chemotherapeutics: Primary screen using the drug-selected MDR subline cells KB-V1. Potency, µM (series often up to 46.1 µM), most hits filed as cytotoxic. 3.4% of 400,000 active. KB-V1 MDR cells viability, CellTiter-Glo, 72 h; note: % is set by controls: 0 for no effect and ±100 for the full control effect; nearly all actives have a fitted effect of over 60% in size
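Drug-selected KB-V1 cells, grown in DMEM lacking phenol red with 10% FBS, receive compound titrations; after three days at 37 degrees C, surviving cell ATP is quantified by CellTiter-Glo luminescence and responses normalized and curve-fitted.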
SW480 rerep = A quantitative high throughput screen for small molecules that induce DNA re-replication in SW480 colon adenocarcinoma cells; SW480 DNA re-replication, Hoechst DNA content imaging, 48 h; 1.8% of 340,000 active; Potency, µM (doses to about 46.1 µM), for inactives: at the highest dose re-replication activation, actives largely listed as activators; note: % of control where 0% means no effect; nearly all actives have a fitted effect of over 55% in size
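Image-based DNA-content assay: after two days of treatment, nuclei were labelled with the DNA dye Hoechst and imaged, and hits were compounds raising the count of nuclei showing high fluorescence intensity.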
ELG1 DNA repair = qHTS screen for small molecules that inhibit ELG1-dependent DNA repair in human embryonic kidney (HEK293T) cells expressing luciferase-tagged ELG1. AID 504467, 2011. HEK293T ELG1-luciferase reporter, luminescence, 16 h; DNA damage induced by 5-fluorouridine. Potency, µM (top dose mostly 46.1 µM), for inactives: at the top dose activity change, negative = inhibition, hits mostly inhibitors. 2.3% of 330,000 active; note: % is set by controls: 0 for no effect and ±100 for the full control effect; nearly all actives have a fitted effect of over 55% in size
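Reporter activity after DNA damage by 5-fluorouridine is monitored. Compound-treated cells incubate 16 hr at 37 °C, then ONE-Glo is added for 30 min before luminescence reading.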
MCF10A rerep = A quantitative high throughput screen for small molecules that induce DNA re-replication in MCF 10a normal breast cells; AID 624296, 2012; MCF 10A DNA re-replication, Hoechst nuclear intensity, 48 h; 2.9% of 350,000 active; Potency, µM (series often up to 46.1 µM), without a hit: at the highest dose activity, positive = re-replication, actives largely listed as activators; note: % of control where 0% means no effect; nearly all actives have a fitted effect of over 50% in size
An asterisk follows results filed as active; i = inactive; ? = inconclusive; nt = no result shown. Shown are actives, neighbours in structure and some others; about 8.1% of the full set was active somewhere. Calls come from the whole dose curve; as a rule, active = well fitted curve in the direction sought with a large enough effect; inconclusive = small, poorly fitted or top-dose-only effect, or another doubt; inactive = no such curve, though single readings can be large; an effect the other way counts as inactive or inconclusive. Potency is the fitted concentration of half-maximal effect.

SMILES	KB-3-1 cytotox	KB-V1 MDR tox	SW480 rerep	ELG1 DNA repair	MCF10A rerep
CC(C)Oc1ccc(C(=O)OCC(=O)c2ccc[nH]2)cc1	i	?	-8%	?	-3%
CCC(C)NC(=O)Cn1c(COc2ccc(Cl)cc2Cl)nc2ccccc21 (stereo not drawn)	i	i	?	?	2%
CCC(C)(C)NC(=O)C(c1ccccn1)N(C(=O)c1csnn1)C1CCCCC1 (stereo not drawn)	i	?	4%	6%	7.3µM*
COc1ccc(-c2nc3ccccc3o2)cc1NC(=O)c1cccnc1	i	?	nt	nt	nt
O=C(Cc1ccc(N2CCNC2=O)cc1)N1CCCC(Nc2ccc(F)c(F)c2)C1 (stereo not drawn)	7.3µM*	i	5.8µM*	2%	?
O=C(O)CN=C(NS(=O)(=O)c1ccc(Cl)cc1)c1ccc(F)cc1	i	i	-7%	-1%	10%
CC(C)c1noc2ncc(C(=O)c3cc(Cl)cc(Cl)c3O)cc12	?	16µM*	?	-18%	?
CC(C)(C)NC(=O)c1nn2c(C(F)(F)F)cc(-c3ccccc3)nc2c1Br	i	i	-2%	-7%	-4%
Cc1cccc2cc(C#N)c(SCCN3CCCCC3)nc12	i	?	8.2µM*	nt	?
CC(=O)Nc1ccc(N2CCN(C(=O)c3cccs3)CC2)cc1	i	i	11%	8%	2%
CC(C)CCNC(=O)NC(=O)CN1C(=O)NC2(CCCCC2)C1=O	i	i	-5%	10%	6%
Cn1c(N2CCN(C(c3ccccc3)c3ccccc3)CC2)nc2c1c(=O)[nH]c(=O)n2C	?	21µM*	-6%	?	7%
Cc1cc(C)cc(N(C(=O)CNC(=O)c2cccs2)C(C(=O)NC2CCCC2)c2cccnc2)c1 (stereo not drawn)	i	i	0%	-7%	21µM*
Cn1nc(C(C)(C)C)cc1C(=O)NNC(=O)c1cccc(Cl)c1	i	i	-20%	7.3µM*	0%
Cc1nnsc1-c1nnc(SCC(=O)c2ccc(C#N)cc2)n1C1CC1	i	i	-5%	0%	5%
CCOCC(=O)Nc1cc(C(=O)OC)ccc1C(=O)OC	i	i	-1%	9%	-3%
CCCCCn1c(CN(C)Cc2ccccc2)nc2c1c(=O)n(C)c(=O)n2C	18µM*	2.3µM*	5%	18µM*	?
O=C(Nc1cnn(Cc2ccc(Cl)cc2Cl)c1)c1cc(-c2cccs2)on1	i	?	-7%	-14%	-11%
CCC(C)NCCC(=O)Nc1ccc(Cl)c(S(=O)(=O)Nc2ccc(Cl)cc2)c1 (stereo not drawn)	i	i	26%	-2%	13µM*
O=C(CCn1c(SCC(=O)NCc2ccco2)nc2ccccc2c1=O)NCCc1ccccc1	i	21µM*	-7%	-17%	-2%
CC1(C)N=C(SCC(=O)Nc2ccc(Cl)cc2Cl)C(c2ccccc2)=N1	i	21µM*	3%	-27%	?
Cc1ccc(NC(=O)c2ccc(Cl)c(N3C(=O)C=CC3=O)c2)cc1	?	?	13µM*	13%	15µM*
COC(=O)[C@]12CCCCC=C1N(Cc1ccc3c(c1)OCO3)C(=O)[C@H](CC(=O)NCc1cccc3ccccc13)C2	?	23µM*	nt	nt	nt
O=[N+]([O-])c1ccc(N=NN(CCO)CCO)cc1	i	i	23µM*	20%	10%
